In PubChem BioAssay (NCI):
About 83,000 compounds went through this panel and 20% of them were active in at least one assay; those are over-represented in the sample as a whole.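 Activity criterion: percent growth below 10, measured after cells in 96-well plates were exposed to a single compound concentration for 48 hours.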 A number with no mark means an inactive call. The source made the active and inactive calls.

How the values were obtained:
Assay in all cases: NCI-60 one-dose screen, 48 h (100 = growth as untreated, 0 = no growth, -100 = all killed)
A549/ATCC NSCLC = conditions: 10 µM unless noted
DU-145 prostate = conditions: 10 µM unless noted
RXF 393 renal = conditions: 10 µM unless noted
SF-295 CNS = conditions: 10 µM unless noted
SF-539 CNS = conditions: 10 µM unless noted
UACC-257 melanoma = conditions: 10 µM unless noted
HCT-15 colon = conditions: 10 µM
HT29 colon = conditions: 10 µM unless noted
SNB-75 CNS = conditions: 10 µM unless noted
SK-MEL-5 melanoma = conditions: 10 µM unless noted
LOX IMVI melanoma = conditions: 10 µM unless noted
SK-MEL-2 melanoma = conditions: 10 µM unless noted
ACHN renal = conditions: 10 µM unless noted
CAKI-1 renal = conditions: 10 µM unless noted
A498 renal = conditions: 10 µM unless noted
HL-60(TB) leukemia = conditions: 10 µM unless noted
MOLT-4 leukemia = conditions: 10 µM
OVCAR-8 ovarian = conditions: 10 µM unless noted
IGROV1 ovarian = conditions: 10 µM
HS 578T breast = conditions: 10 µM unless noted

| SMILES | growth (A549/ATCC NSCLC) | growth (DU-145 prostate) | growth (RXF 393 renal) | growth (SF-295 CNS) | growth (SF-539 CNS) | growth (UACC-257 melanoma) | growth (HCT-15 colon) | growth (HT29 colon) | growth (SNB-75 CNS) | growth (SK-MEL-5 melanoma) | growth (LOX IMVI melanoma) | growth (SK-MEL-2 melanoma) | growth (ACHN renal) | growth (CAKI-1 renal) | growth (A498 renal) | growth (HL-60(TB) leukemia) | growth (MOLT-4 leukemia) | growth (OVCAR-8 ovarian) | growth (IGROV1 ovarian) | growth (HS 578T breast) |
| --- | --- | --- | --- | --- | --- | --- | --- | --- | --- | --- | --- | --- | --- | --- | --- | --- | --- | --- | --- | --- |
| CC(C)N=C(NC(C)C)N1CC1 | 101% | 122% | 122% | 102% | 103% | 105% | 110% | 111% | 95.4% | 113% | 116% | 112% | 109% | 99.3% | 116% | 104% | 105% | 108% | 123% | 107% |
| O=CC(Br)C(Br)c1ccccc1 (stereo unspecified) | 97.6% | 77% | 86.8% | 97.9% | 94% | 93.8% | 78.1% | 71.4% | 92.6% | 89.9% | 56.2% | 112% | 86.2% | 92.9% | 102% | 26.3% | 16.6% | 85.6% | 74.8% | 97.2% |
| O=[N+]([O-])c1ccccc1N1CCNCC1 | 95% | 108% | 121% | 104% | 99.8% | 94.4% | 105% | 85.4% | 92.5% | 102% | 95.8% | 106% | 105% | 94.1% | 97.6% | 80.1% | 103% | 107% | 85% | 107% |
| CC(N)Cc1ccc(O)cc1 (stereo unspecified) | 103% | 112% | 112% | 118% | 117% | 94.6% | 113% | 98.4% | 107% | 103% | 99.2% | 94.8% | 108% | 103% | 80.7% | 90.2% | 83.4% | 101% | 111% | 103% |
| O=c1cc[nH]c(=O)o1 |  | 104% | 114% | 101% | 104% |  | 104% | 95.9% | 84.7% | 105% | 97.9% | 93.3% | 115% | 102% | 114% | 80.2% | 97.4% | 96.6% | 104% | 120% |
| O=C(O)c1cccc(CCl)c1 | 96% | 108% | 112% |  | 94.3% | 94.2% | 93% | 102% | 87.2% | 113% | 95.8% | 103% | 100% | 106% | 117% | 93.4% | 93.2% | 96.5% |  |  |
| C[C@]12CC[C@H]3[C@@H](C[C@@H]4N=C(c5ccc(O)cc5)S[C@@]45C[C@H](O)CC[C@]35C)[C@@H]1CC[C@@H]2O | 52.1% | 63.8% | -46.3% (active) | -36.2% (active) | 8.02% (active) | 66.2% | 29.5% | 19.9% | 26.4% | 72% | 25.4% | 44.9% | 46% | 61.3% | 49.4% | 22.7% | -23.2% (active) | 74.2% | 80.7% | 4.16% (active) |
| O=C(CC1(O)C(=O)Nc2ccc(F)cc21)c1ccc(C(=O)NCC2CCC3(CC2)OOC2(CCCCC2)OO3)cc1 (stereo unspecified) | -66.5% (active) | 3.83% (active) | 59.4% | 79.3% | 7.74% (active) | 70.4% | 74.1% |  | 69.8% |  | 39.1% |  | -25.2% (active) | -15.9% (active) | 65% | -64.2% (active) | 22.5% | 19.7% | 3.82% (active) | 73.8% |
| O=C(CI)Nc1ccc(Br)cc1 | 90.9% | 23.3% | 26.5% | 98.2% | 95.8% | 92.9% | 1.13% (active) | -87.4% (active) | 96.7% | 62.6% | -78.6% (active) | 76.4% | -79.8% (active) | -67.5% (active) | 142% | 69.6% | -28.4% (active) | 11.9% | -55.2% (active) | 132% |
| S=P(N1CCCCCC1)(N1CC1)N1CC1 | 104% | 112% | 124% | 117% | 102% | 106% | 118% | 101% | 98.7% | 107% | 103% | 97.9% | 104% | 96.3% | 107% | 84.3% | 33.4% | 100% | 90.1% | 122% |
| C[C@]12CCc3sc(-c4ccc(Cl)cc4)nc3C1=CC[C@@H]1[C@@H]2CC[C@]2(C)C(=O)CC[C@@H]12 | 80.2% | 43.6% | -36.9% (active) | 5.96% (active) | 29.6% | 99% | 34.6% |  | 58.3% | 62.4% | 55.1% |  | 70.6% | 67.7% | 73.3% | 39% | 8.47% (active) | 80.4% | 92.5% | 44.6% |
| CC1(C)N=C(N)N=C(N)N1c1ccc(CCCCc2ccc(Cl)cc2S(=O)(=O)F)c(Cl)c1 | 9.77% (active) | 22.5% | 29.6% | 22.9% | 19.6% | 10.1% | 22.4% | 11.4% | 51.9% | 19.5% | 13.3% | 38.3% | 18.7% | 20.6% | 54.7% | 15.5% | 28.7% | 15.2% | 30.7% | 65.5% |
| O=[N+]([O-])c1cccc([As]=[As]c2cccc([N+](=O)[O-])c2)c1 (stereo unspecified) | -75.2% (active) | -100% (active) | -96.1% (active) |  | -99.7% (active) | -94.4% (active) | -83.5% (active) | -61.6% (active) | -100% (active) | -100% (active) | -55.4% (active) | -91.4% (active) | -100% (active) | -95.9% (active) | -98.8% (active) | -57% (active) | -37.4% (active) | -70% (active) | -57.8% (active) | 6.73% (active) |
| C=CC(O)CN1CC1CC (stereo unspecified) | 92.8% | 108% | 115% | 102% | 98% | 88.6% | 102% |  | 85.1% | 115% | 92.6% |  | 102% |  | 89.5% | 101% | 96.2% | 89.1% | 108% | 97.3% |
| Nc1cccc(CC(=O)Nc2ccc(S(=O)(=O)F)cc2)c1 | 96.5% | 110% | 87.3% | 101% | 97.4% | 103% | 101% | 91.9% | 71.8% | 104% | 98% | 125% | 112% |  |  |  | 117% | 91.2% |  | 99.1% |
| CN1CCN(C(=O)COc2ccc(/C=C3\CC4C5CC=C6CC(Cl)CCC6(C)C5CCC4(C)C3=O)cc2)CC1 (stereo unspecified) | 65% | 64.9% | 79% | 82.8% | 93.6% | 38.8% | 54.4% | -9.75% (active) | 86.8% | 80.4% | 23.5% | 89.8% | 80.1% | 70.1% | 75.3% | 38.3% | 59.3% | 78.9% | 86.6% |  |
| N#Cc1ncc(/N=C/c2ccc(N(CCCl)CCCl)cc2)s1 | 86% | 49.2% | 84.7% | 58.4% | 40.7% | 82.4% | 50.6% | 91.6% | 61.6% | 88.4% | 61.3% | 57% | 33.8% | 7.36% (active) | 88.2% | 39.3% | 42.7% | 78.3% | 90% | 90.4% |
